What is called inhibition is the change of the read-out against control, counted positive when it falls.

Drawing on PubChem BioAssay AID504329 (Southern Research Specialized Biocontainment Screening …, 2011), this text covers inhibition for 57 compounds.

Out of some 340,000 compounds screened, about 1,000 (0.29%) were called active. Not all results are given here. Results with a measured potency or affinity are listed apart. Values without a mark were called inactive. Cut-off read from the data, not from the text of the source: inconclusive = inhibition above about 27% without an active follow-up result; inactive = below that.

A short description of the test: NS1A inhibition, H1N1 influenza, cell based functional assay (AID 504329). To be noted: percent inhibition, at 12.5 µM, active compounds read high.
With `O=C(NCc1ccco1)/C(=C/c1ccc([N+](=O)[O-])cc1)NC(=O)c1ccco1`, the inhibition is -2.93%. Regarding `Cc1ccc(CN2CCN(Cc3cn(C(C)C)c4ccccc34)CC2CCO)o1` (configuration not stated), the inhibition is 14.6%. Turning to `Cc1sc2nc(SCC(=O)Nc3cccc(C(=O)O)c3)[nH]c(=O)c2c1C`, the inhibition was -8.26%. With `CCOC(=O)C1CCN(C(=O)CCNS(=O)(=O)c2cc(Br)cnc2N)CC1`, the inhibition was -2.4%.

As to `CCOC(=O)C1=C(C)N=c2s/c(=C/c3cccc([N+](=O)[O-])c3O)c(=O)n2C1c1ccc(OC)cc1OC` (configuration not stated), the inhibition is 22.2%.

For the compound `CCOC(=O)C1=C(C)N=c2s/c(=C/c3cccc([N+](=O)[O-])c3O)c(=O)n2C1c1cc(OC)c(OC)c(OC)c1` (configuration not stated), the inhibition is 20.1%. In the case of `CCc1ccc(C(=O)C(C)OC(=O)CNS(=O)(=O)c2ccc(C)cc2)cc1` (configuration not stated), the inhibition is -0.69%.

In the case of `COc1ccc(C=C2C(=O)c3ccccc3C2=O)cc1O`, the inhibition was 16.6%. Take `COc1cc(C=C2C(=O)c3ccccc3C2=O)ccc1O`: the inhibition is -20.5%.

As for `CCn1c(C)nc2cc(C(=O)NN=Cc3ccccc3OC(F)F)ccc21`, the inhibition is -6.28%. As for `CCCN1CCC(=O)N(CCOc2ccccc2)CC1`, the inhibition was -8.48%.

Regarding `CC(C)CN1CCC(=O)N(CCOc2ccccc2)CC1`, the inhibition is 2.95%. For `Cc1ccc(-n2c(O)c(C=NC3CCS(=O)(=O)C3)c3ccccc3c2=O)c(C)c1` (configuration not stated), the inhibition was 9.46%. With `O=C(CSc1ccc(-c2ccccn2)nn1)c1ccc([N+](=O)[O-])cc1` the figure was 27.3%; with `c1ccc(CSc2ccc(-c3cccnc3)nn2)nc1`, -9.97%. As to `Clc1ccc(-c2ccc(SCc3ccccn3)nn2)cc1`, the inhibition was 0.43%. `c1cncc(CSc2ccc(-c3cccnc3)nn2)c1`: the inhibition was 0.64%.

For `O=C(CSc1ccc(-c2ccccn2)nn1)c1ccc(F)cc1`, the inhibition is -9.8%. `c1ccc(CSc2ccc(-c3ccccn3)nn2)cc1`: the inhibition is -2.51%.

Turning to `Cc1onc(-c2ccc(Cl)cc2Cl)c1-c1csc(N/N=C/c2ccccc2)n1`, the inhibition was -21.5%. Next, `CN(C(=O)c1ccc(NC(=O)Cc2cccc(NC(=O)C3CCCN(C(=O)C4CCCCC4)C3)c2)cc1)C1CCCC1` (configuration not stated): -1.36%; `CCS(=O)(=O)N1CCN(S(=O)(=O)c2ccc(S(=O)(=O)NC3CC3)cc2)CC1`: 7.16%.

With `Cc1ccc(NC(=O)COc2ccc(C(=O)c3ccccc3)cc2)c(O)c1`, the inhibition was 8.15%. As to `CCNC(=S)N1CCN(c2ccccc2OCC)CC1`, the inhibition is 0.76%.

Turning to `Cc1ccc(CN2CCNC(=O)C2CC(=O)NCCCn2ncc3ccccc32)o1` (configuration not stated), the inhibition was -1.25%. `CCO[C@H]1OC(C(=O)N2CCN(Cc3ccc4c(c3)OCO4)CC2)=C[C@@H](C2CCCCC2)[C@@H]1CCCO`: the inhibition is 8.35%. For the compound `CC(C)N(Cc1nc(-c2ccc(Cl)cc2)no1)Cc1nccn1C`, the inhibition was -7.64%. With `CCOC(=S)SCc1cn2cccc(C)c2n1` the figure was 4.77%. Consider `CNc1ccc(Oc2nc([N+](=O)[O-])nn2C)cc1`, for which the inhibition is -2.73%. As for `Fc1ccc(/C=N/n2cnn(Cc3ccccc3Cl)c2=S)cc1`, the inhibition is -7.06%. Regarding `O=C(CCCc1ccccc1)Nc1nncs1`, the inhibition is 0.92%. Consider `O=S(=O)(NCC1COc2ccccc2O1)c1ccc2ccccc2c1` (configuration not stated), for which the inhibition is 1.74%. With `Cn1c(/C(C#N)=C(\O)c2cccc(F)c2)nc2ccccc21` the figure was 0.62%; with `Cc1nc2sccn2c(=O)c1S(=O)(=O)N1CCN(c2cccc(C(F)(F)F)c2)CC1`, 3.59%. Next, `COc1ccc(/C=C2/Sc3ccc(C(=O)NCCCN4CCOCC4)cc3NC2=O)cc1OC`: 9.94%; `CCN1CCCC1CNC(=O)c1ccc2c(c1)NC(=O)/C(=C\c1ccc(C)cc1)S2` (configuration not stated): 21.9%. As for `O=C(NCC1CCCN1S(=O)(=O)c1cccs1)c1ccccc1F` (configuration not stated), the inhibition is -4.78%.

As to `CC(=O)Nc1ccc(S(=O)(=O)N2CCN(c3ccc(C)c(Cl)c3)CC2)cc1`, the inhibition was -15.9%. On to `O=[N+]([O-])c1nn(-c2ccc3c(c2)OCCO3)n(O)c1=NC1CCCCC1`, for which the inhibition was 9.84%. Consider `CN=c1c([N+](=O)[O-])nn(-c2ccc3c(c2)OCCO3)n1O`, for which the inhibition was 2.75%.

For the compound `O=[N+]([O-])c1nn(-c2ccc3c(c2)OCCO3)n(O)c1=NC1CCCC1`, the inhibition is 15.3%. Turning to `O=[N+]([O-])c1nn(-c2ccccc2)[n+]([O-])c1N1CCN(c2ccccc2)CC1`, the inhibition is 0.82%. Consider `C/C=C(\C)CN1CCN(c2ccccc2)CC1`, for which the inhibition is -6.09%.

For the compound `COc1cccc2c(Cl)c(CC=C(Cl)Cl)c(C)nc12`, the inhibition was 8.95%. `O=[N+]([O-])c1ccc2c(c1)c(-c1ccccc1)nc1nncn12`: the inhibition was -1.91%. Take `CC(C)n1c2ccccc2c2cc([N+](=O)[O-])ccc21`: the inhibition is 3.2%. With `CCN(CC)CC(O)Cn1c(C)c(-c2ccccc2)c2cc([N+](=O)[O-])ccc21` (configuration not stated) the figure was 27.4%. On to `O=[N+]([O-])c1ccc(-[n+]2c(-c3ccccc3)cc(-c3ccccc3)cc2-c2ccccc2)cc1`, for which the inhibition was 0.94%.

With `COc1ccc(S(=O)(=O)Nc2ccc3c(c2)C(=O)N([C@H](C)CO)C[C@H](C)[C@@H](CN(C)C(=O)Nc2ccccc2)O3)cc1`, the inhibition was 6.6%. With `COc1ccc(Nc2nc3c([nH]2)c(=O)[nH]c(=O)n3C)cc1` the figure was -6.85%; with `O=C(CN1C(=O)NC2(CCOc3ccccc32)C1=O)NCCc1ccc(F)cc1` (configuration not stated), -8.82%; with `N#CCCN1CCN(C2=NC(=O)/C(=C\c3cccs3)S2)CC1`, 8.67%. With `CCOC(=O)c1ccccc1NC(=O)/C=C/c1cc(OC)c(OC)c(OC)c1` the figure was -4.73%. Regarding `COc1cccc([C@@H]2CC=C(C(=O)O)[C@H](c3ccc(Br)cc3)N2S(=O)(=O)c2ccc(C)cc2)c1`, the inhibition is -4.53%. For the compound `CN(N=Nc1ccc([N+](=O)[O-])cc1)c1ccccc1`, the inhibition was 8.69%.

As to `CCCCN(C)c1ccc([N+](=O)[O-])cc1`, the inhibition is 11.8%.

For `Cc1ccc(CSC2=NCCN2C(=O)c2ccc([N+](=O)[O-])cc2)cc1`, the inhibition was 5.18%.
